In the library only some 4.6% were active in any assay of this set; here they are far more common.
ADAM17 inh: ADAM17 inhibitors, primary screen, biochemical, QFRET | Disintegrin and metalloproteinase domain-containing protein 17 (Homo sapiens), P78536 | recombinant ADAM17, EDANS/DABCYL FRET peptide cleavage | inhibition, % at 6.95 µM | 370,000 tested, 0.83% active | AID 720648, 2013;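 active = inhibition above the mean of compounds lying between control limits plus 3 SD, set per campaign, cut at about 8.5% in these data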;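 note: 0% = DMSO-only wells as the low control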
KLK7 zymogen act: proKLK7 zymogen activators, primary screen, biochemical, fluorescence intensity; Kallikrein-7 (Homo sapiens), P49862; purified proKLK7, EDANS-DABCYL substrate fluorescence; 100% is mature enzyme control, 0% vehicle; activation, % at 7 µM; 370,000 tested, 0.9% active; AID 652039, 2013;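 active = activation above the mean of all tested compounds plus 3 SD, computed per campaign excluding outliers beyond control limits, cut at about 13% in these data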
ADAM10 inh: human ADAM10 inhibitors, primary screen, biochemical, QFRET, HTS | AID 720582, 2013 | 370,000 tested, 0.62% active | inhibition, % at 7 µM | recombinant ADAM10, EDANS/DABCYL FRET peptide cleavage, 3 h;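 active = inhibition above a per-campaign cutoff equal to the mean of compounds falling between control-based bounds plus 3 SD, cut at about 20% in these data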;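 note: 0% = DMSO wells while the 100% control is not disclosed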
Target sequence (O14672 214-748 limits assumed): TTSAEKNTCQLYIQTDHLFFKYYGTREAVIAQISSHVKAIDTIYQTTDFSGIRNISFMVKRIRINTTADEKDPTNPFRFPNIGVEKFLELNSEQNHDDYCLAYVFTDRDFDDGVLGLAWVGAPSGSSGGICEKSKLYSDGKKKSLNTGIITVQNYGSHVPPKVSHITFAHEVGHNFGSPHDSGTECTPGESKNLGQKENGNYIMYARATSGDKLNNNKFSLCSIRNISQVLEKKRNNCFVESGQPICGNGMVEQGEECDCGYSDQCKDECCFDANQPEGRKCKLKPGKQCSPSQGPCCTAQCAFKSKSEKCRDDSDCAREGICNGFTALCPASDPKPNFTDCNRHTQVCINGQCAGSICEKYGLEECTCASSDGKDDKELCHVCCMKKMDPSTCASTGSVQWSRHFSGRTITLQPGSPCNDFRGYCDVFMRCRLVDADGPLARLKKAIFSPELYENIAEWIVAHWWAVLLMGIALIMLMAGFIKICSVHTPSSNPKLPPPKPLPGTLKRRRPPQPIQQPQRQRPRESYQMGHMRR
GRIN3A LBD mod: binders of NR3A ligand-binding domain, primary screen, biophysical, differential scanning fluorimetry, uHTS. Tm shift relative to glycine control, % at 25 µM. 340,000 tested, 2.5% active. AID 1259313, 2017. Glutamate receptor ionotropic, NMDA 3A (GRIN3A) ligand-binding domain. NR3A LBD differential scanning fluorimetry, Tm shift; 0% = protein alone, 100% = glycine-bound protein;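 active = melting temperature shift of at least 10% of the positive control shift, at one fixed dose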
FAS-TE inh: FAS thioesterase domain inhibitors, primary screen, biochemical, fluorescence intensity, uHTS | AID 602261, 2012 | inhibition, % at 15 µM | recombinant FAS-TE, OMFH fluorogenic substrate, fluorescence endpoint | 360,000 tested, 0.67% active;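 active = compounds whose normalised, plate-corrected inhibition of enzyme fluorescence in the single-dose primary screen is 50% or more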;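 note: 0% = DMSO with enzyme and 100% = substrate without enzyme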
proKLK7 act conf: proKLK7 zymogen activators, confirmation, biochemical, fluorescence intensity, triplicate; activation, % at 7 µM; 3,200 tested, 68% active; shares compounds with KLK7 zymogen act; purified proKLK7, EDANS-DABCYL substrate fluorescence; scaled: vehicle 0, mature enzyme 100;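 active = activation, as change over the incubation, above the mean of all tested compounds plus 3 SD, cut at about 13% in these data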
EDANS-DABCYL int: EDANS-DABCYL substrate optical interference, artefact control for kallikrein-7 zymogen activator project, biochemical, fluorescence intensity, high throughput; 3,200 tested, 80% active; shares compounds with KLK7 zymogen act; activation, % at 7 µM; no enzyme, 4 h; solvent 0%, active enzyme control 100%;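 active = activation above the all-compound mean plus 3 SD, ignoring values outside control-based bounds, cut at about 4.8% in these data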;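 note: value is the 4 h activation minus the activation read at time zero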
The depositor's hits bear a star; i = inactive; · = not tested or not shown.

SMILES | ADAM17 inh | KLK7 zymogen act | ADAM10 inh | GRIN3A LBD mod | FAS-TE inh | proKLK7 act conf | EDANS-DABCYL int
C#CCNC(=O)c1cc2cccnc2nc1N | i | 18* | i | · | · | 46* | 45*
CC(C)(C)C(=O)NC1CCCCN(Cc2ccc(Cl)cc2)C1=O (stereo unspecified) | -2 | 0 | 6 | · | · | · | ·
COC(=O)[C@]12CCCCC=C1N(Cc1ccc(OC)cc1)C(=O)[C@@H]2CC(=O)N1CCCCC1 | -3 | 0 | -3 | · | · | · | ·
O=C(Nc1ccc(F)cc1)OCc1cn(Cc2ccccc2F)nn1 | 1 | 0 | 2 | · | · | · | ·
O=C(CC(SCc1ccco1)c1ccc(O)cc1)c1cccs1 (stereo unspecified) | -3 | 25* | -6 | -29 | 16 | 16* | 14*
Cc1nc2sc(C(=O)NCc3ccc4c(c3)OCO4)c(N)c2c(C)c1Cl | -12 | -1 | -41 | · | · | · | ·
COc1ccc(NC(=O)c2cc3c(C)nn(-c4ccccc4)c3s2)cc1 | 3 | -7 | -14 | · | · | · | ·
O=C(Nc1ccc2c(c1)[nH]c(=O)c1ccccc12)C(F)(F)F | -77 | 211* | -313 | 0 | -18 | 163* | 153*
N#Cc1ccc2nc(-c3ccc(CN4CCC5(CC4)CNc4ccccc45)cc3)c(-c3ccccc3)nc2c1 | 4 | 0 | -16 | · | · | · | ·
O=C(COC(=O)c1cc(Cl)ccc1O)NNC(=O)c1ccc([N+](=O)[O-])cc1 | -9 | 99* | -34 | -4 | 3 | 160* | 155*
CCOC(=O)[C@@]12CCCC3=C1N(CCC3)C(=O)[C@H]2CC(=O)N1CCCCC1 | -1 | 0 | -2 | · | · | · | ·
Cc1cc(N2CCC(N(C)C3CCCC3)CC2)nc2cc(O)ccc12 | -282 | 16* | i | -1 | -11 | 25* | 31*
Nc1[nH]c(C(=O)c2ccccc2)c(-c2cccc3ccccc23)c1C(=O)NCc1ccc(F)c(F)c1 | -4 | 1 | -13 | · | · | · | ·
Cc1nc(/C=C\C(=O)O)c2cc(C)oc2n1 | i | 13* | i | 3 | -4 | 20* | 22*
COc1cc(OC)c(/C=N/NC(=O)c2ccncc2)c(OC)c1 | -1 | 14* | 0 | 0 | -3 | 8 | 9.1*
C[C@H](O)[C@@H]1C(=O)N2CCc3c([nH]c4ccccc34)[C@@H]2C[C@@H]1N(C)C(=O)Nc1cc(Cl)cc(Cl)c1 | -187 | 19* | i | · | 19 | 6 | 6.1*
COCCNc1nc2c(-c3cccc(C(F)(F)F)c3)nnn2c2ccccc12 | -4 | -1 | -18 | -5 | 3 | · | ·
Cc1cc2c(nc1C)CCCN2Cc1ccccn1 | -39 | 15* | -148 | · | · | -4 | -7
CC1(C)CC(=O)c2cc(OCC(=O)NCCCN3CCN(c4ccc(F)cc4)CC3)ccc2O1 | -107 | 17* | -366 | 1 | -2 | 4 | 2
Cc1cccc(C(=O)Nc2nc3ncccn3c2-c2ccc(F)cc2)c1 | -30 | 3 | -105 | · | · | · | ·
CS(=O)(=O)N[C@@H]1C[C@@H]2O[C@H](CO)CC[C@@H]2O[C@@H]1CCc1ccc(/C=C/c2ccccc2)cc1 | 0 | 0 | 0 | · | · | · | ·
CC(=O)Nc1ccc(C(CCCc2ccccc2)C2=CCCCC2)cc1 (stereo unspecified) | 3 | 0 | 4 | · | · | · | ·
CC1=NCC(C)c2c1[nH]c1ccccc21 (stereo unspecified) | -50 | 30* | -215 | -2 | -16 | 20* | 17*
Cc1ccc2c(Cl)cc(Cl)c(OCC(=O)NC(C)(C)C)c2n1 | -12 | 0 | -24 | -18 | 19 | · | ·
O=c1[nH]c(Nc2ccccn2)cc2ccccc12 | -172 | 22* | i | -10 | 18 | 21* | 21*
COC(=O)[C@@]12C[C@@H](CC(=O)NCc3ccc(OC)c(OC)c3)C(=O)N(CCc3ccc(OC)c(OC)c3)C1=CCC(C)(C)C2 | 0 | 0 | -15 | · | · | · | ·
COc1cc2c(cc1OC)CN(C(=O)CSc1n[nH]c(N)n1)CC2 | -34 | 18* | -100 | -1 | -6 | 3 | 1
CCOC(=O)C1CCN(C(=O)c2cc3c(=O)n4ccccc4nc3n2C)CC1 | i | 78* | i | 0 | -9 | 64* | 64*
